Sampled rows, rich in hits. Any-hit rate of the full collection: about 3.4%.
ADAM10 inh = human ADAM10 inhibitors, primary screen, biochemical, QFRET, HTS | inhibition, % at 7 µM | 0.62% of 370,000 active | Disintegrin and metalloproteinase domain-containing protein 10 (Homo sapiens), O14672 | AID 720582, 2013 | recombinant ADAM10, EDANS/DABCYL FRET peptide cleavage, 3 h;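 active = inhibition above a per-campaign cutoff equal to the mean of compounds falling between control-based bounds plus 3 SD, cut at about 20% in these data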
Target sequence (O14672 214-748 limits assumed): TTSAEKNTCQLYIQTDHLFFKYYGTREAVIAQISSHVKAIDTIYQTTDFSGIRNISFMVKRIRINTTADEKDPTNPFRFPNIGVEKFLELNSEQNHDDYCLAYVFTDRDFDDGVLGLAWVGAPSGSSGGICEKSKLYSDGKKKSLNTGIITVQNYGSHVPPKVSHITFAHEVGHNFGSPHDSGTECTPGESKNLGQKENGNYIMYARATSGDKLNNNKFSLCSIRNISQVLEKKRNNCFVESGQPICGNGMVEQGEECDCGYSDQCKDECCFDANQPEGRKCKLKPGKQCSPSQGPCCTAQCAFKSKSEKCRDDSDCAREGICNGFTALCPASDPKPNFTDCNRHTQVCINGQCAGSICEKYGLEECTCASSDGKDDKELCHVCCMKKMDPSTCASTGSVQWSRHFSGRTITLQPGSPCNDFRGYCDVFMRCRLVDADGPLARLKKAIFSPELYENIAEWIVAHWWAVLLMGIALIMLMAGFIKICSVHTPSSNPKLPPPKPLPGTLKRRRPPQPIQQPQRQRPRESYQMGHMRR
ADAM17 inh = ADAM17 inhibitors, primary screen, biochemical, QFRET | 0.83% of 370,000 active | AID 720648, 2013 | inhibition, % at 6.95 µM | Disintegrin and metalloproteinase domain-containing protein 17 (Homo sapiens), P78536 | recombinant ADAM17, EDANS/DABCYL FRET peptide cleavage;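 active = inhibition above the mean of compounds lying between control limits plus 3 SD, set per campaign, cut at about 8.5% in these data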
CendR NRP1 mod = modulators of CendR peptide binding to NRP-1, primary screen, biochemical, fluorescence polarization, uHTS | inhibition, % at 25 µM | 0.85% of 360,000 active | FAM-RPARPAR peptide binding to NRP-1 | Neuropilin-1 (Homo sapiens), O14786;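 active = inhibition or corrected inhibition above about 18%, plus a signal ratio from 0.5 to 1.5, limit read from the data, passing the limit was not always enough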
sPLA2-III inh = human group III sPLA2 inhibitors, primary screen, biochemical, QFRET, BODIPY PC-A2 liposome substrate; AID 743126, 2013; QFRET BODIPY PC-A2 liposome hydrolysis, fluorescence; 0.56% of 370,000 active; inhibition, % at 12.2 µM; Group 3 secretory phospholipase A2 (Homo sapiens), Q9NZ20;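 active = inhibition above mean plus 3 SD of compounds lying within the high and low control bounds, cut at about 19% in these data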
KLK7 zymogen act = proKLK7 zymogen activators, primary screen, biochemical, fluorescence intensity; Kallikrein-7 (Homo sapiens), P49862; purified proKLK7, EDANS-DABCYL substrate fluorescence; 100% is mature enzyme control, 0% vehicle; activation, % at 7 µM; 0.9% of 370,000 active;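 active = activation above the mean of all tested compounds plus 3 SD, computed per campaign excluding outliers beyond control limits, cut at about 13% in these data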
ADAM10 counter = ADAM10 inhibitors, counter-screen for ADAM17 exosite inhibitor project, biochemical, FRET, human ADAM10; shares compounds with ADAM17 inh; recombinant ADAM10, EDANS/DABCYL FRET peptide cleavage, 3 h; inhibition, % at 6.95 µM; 47% of 2,900 active;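 active = mean inhibition over the triplicate runs exceeds the activity threshold set in the earlier primary screen, cut at about 20% in these data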
ADAM17 confirm = ADAM17 inhibitors, hit retest, confirmation, biochemical, QFRET peptide cleavage; AID 743257, 2014; inhibition, % at 6.95 µM; recombinant ADAM17, EDANS/DABCYL QFRET peptide cleavage; shares compounds with ADAM17 inh; 65% of 2,900 active;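 active = mean inhibition across replicates above the hit cutoff set in the primary screen, cut at about 8.5% in these data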
A number is an active result.

Results for C[C@H]1CN([C@@H](C)CO)C(=O)c2cc(NC(=O)C3CCCCC3)ccc2O[C@H]1CN(C)Cc1ccc(-c2ccccc2)cc1 ?
ADAM10 inh: inactive; ADAM17 inh: 11; CendR NRP1 mod: inactive; sPLA2-III inh: inactive; KLK7 zymogen act: inactive; ADAM10 counter: 32; ADAM17 confirm: 18

How did COc1cccc(CC(=O)N(Cc2ccccc2)c2ccccc2C(=O)Nc2cc(OC)ccc2OC)c1 do in these assays?
ADAM10 inh: inactive; ADAM17 inh: 12.3; sPLA2-III inh: inactive; KLK7 zymogen act: inactive; ADAM10 counter: inactive; ADAM17 confirm: 13.3

How did COCCCN1C(=O)[C@H](CC(=O)NCc2cccc(C(F)(F)F)c2)[C@]2(C(=O)OC)CCCCC=C12 do in these assays?
ADAM10 inh: inactive; ADAM17 inh: inactive; sPLA2-III inh: inactive; KLK7 zymogen act: inactive

Results for O=C(NCc1ccccc1)[C@@H]1CCCN1C(=O)[C@H]1CCCN1C(=O)c1cccc2ccccc12 ?
ADAM10 inh: inactive; ADAM17 inh: inactive; sPLA2-III inh: inactive; KLK7 zymogen act: inactive

How did COc1ccc(/C=C2\SC(=O)N(CCNC(=O)Cc3coc4cc(OC)ccc34)C2=O)cc1 do in these assays?
ADAM10 inh: inactive; ADAM17 inh: inactive; CendR NRP1 mod: inactive; sPLA2-III inh: inactive; KLK7 zymogen act: inactive

How did CCCCNS(=O)(=O)c1ccc2nc(SCC(=O)Nc3ccccc3Cl)[nH]c2c1 do in these assays?
ADAM10 inh: inactive; ADAM17 inh: 9.9; CendR NRP1 mod: inactive; sPLA2-III inh: inactive; KLK7 zymogen act: inactive; ADAM10 counter: 25.7; ADAM17 confirm: 12.4

How did Cc1ccc(C)c(N2N=C(C(=O)Nc3cccc(S(=O)(=O)N4CCCCC4)c3)CCC2=O)c1 do in these assays?
ADAM10 inh: inactive; ADAM17 inh: 13; CendR NRP1 mod: inactive; sPLA2-III inh: inactive; KLK7 zymogen act: inactive; ADAM10 counter: inactive; ADAM17 confirm: inactive

What do the screens show for `CCN(CC)C(=O)CC[C@H]1CC[C@]2(CCCN(S(C)(=O)=O)C2)O1`?
ADAM10 inh: inactive; ADAM17 inh: inactive; sPLA2-III inh: inactive; KLK7 zymogen act: inactive

How did COc1cc(/C=N/n2c(=S)[nH]nc(C)c2=O)cc([N+](=O)[O-])c1O do in these assays?
ADAM10 inh: inactive; ADAM17 inh: inactive; CendR NRP1 mod: inactive; sPLA2-III inh: inactive; KLK7 zymogen act: inactive

How did CN(CCCN1CCOCC1)C(=O)c1cc(COc2cccc(C(F)(F)F)c2)on1 do in these assays?
ADAM10 inh: inactive; ADAM17 inh: inactive; CendR NRP1 mod: inactive; sPLA2-III inh: inactive; KLK7 zymogen act: inactive

How did O=C(Nc1cccc(O)c1)c1ccc(S(=O)(=O)N2CCCCCC2)cc1 do in these assays?
ADAM10 inh: inactive; ADAM17 inh: 10; CendR NRP1 mod: inactive; sPLA2-III inh: inactive; KLK7 zymogen act: inactive; ADAM10 counter: inactive; ADAM17 confirm: inactive

Results for O=S(=O)(Nc1cc(C(F)(F)F)ccc1N1CCOCC1)c1ccccc1 ?
ADAM10 inh: inactive; ADAM17 inh: inactive; CendR NRP1 mod: inactive; sPLA2-III inh: inactive; KLK7 zymogen act: inactive

How did C[C@H]1CCCN1c1cccc2c1S(=O)(=O)N1CC[C@@H](C1)O2 do in these assays?
ADAM10 inh: inactive; ADAM17 inh: inactive; sPLA2-III inh: inactive; KLK7 zymogen act: inactive

Results for CCOC(=O)N1CCN(C(=O)c2ccc(N(Cc3ccc(C)cc3)S(C)(=O)=O)cc2)CC1 ?
ADAM10 inh: inactive; ADAM17 inh: 9.0; CendR NRP1 mod: inactive; sPLA2-III inh: inactive; KLK7 zymogen act: inactive; ADAM10 counter: inactive; ADAM17 confirm: inactive

Results for CCOC(=O)Cn1c2ccccc2c2nc3ccccc3nc21 ?
ADAM10 inh: inactive; ADAM17 inh: inactive; CendR NRP1 mod: inactive; sPLA2-III inh: inactive; KLK7 zymogen act: inactive

What do the screens show for `Cc1c(CCC(=O)O)c(=O)oc2cc3occ(C(C)(C)C)c3cc12`?
ADAM10 inh: inactive; ADAM17 inh: inactive; CendR NRP1 mod: inactive; sPLA2-III inh: inactive; KLK7 zymogen act: inactive

What do the screens show for `CCOC(=O)CC1(C)Oc2ccccc2N1S(=O)(=O)c1ccc(C)cc1` (centres undefined)?
ADAM10 inh: inactive; ADAM17 inh: 9.9; CendR NRP1 mod: inactive; sPLA2-III inh: inactive; KLK7 zymogen act: inactive; ADAM10 counter: inactive; ADAM17 confirm: inactive

How did CCN(C(=O)c1ccc(C(C)(C)C)cc1)c1nnc(Cn2nnc3ccccc32)s1 do in these assays?
ADAM10 inh: inactive; ADAM17 inh: 9.3; CendR NRP1 mod: inactive; sPLA2-III inh: inactive; KLK7 zymogen act: inactive; ADAM10 counter: inactive; ADAM17 confirm: 9.5

Results for CCOC(=O)[C@]12CCCCC/C=C\1N(CCc1ccc(Cl)cc1)C(=O)[C@H]2CC(=O)NCc1ccccc1 ?
ADAM10 inh: inactive; ADAM17 inh: 10.8; sPLA2-III inh: inactive; KLK7 zymogen act: inactive; ADAM10 counter: 25.4; ADAM17 confirm: 11.8

How did CC(C)Oc1ccc(C(=O)Nc2cccc(S(=O)(=O)N3CCCC3)c2)cc1 do in these assays?
ADAM10 inh: inactive; ADAM17 inh: 9.0; CendR NRP1 mod: inactive; sPLA2-III inh: inactive; KLK7 zymogen act: inactive; ADAM10 counter: inactive; ADAM17 confirm: inactive

Results for CCOc1ccc(NC(=O)CC2SC(=O)N(c3ccccc3)C2=O)cc1 (centres undefined) ?
ADAM10 inh: inactive; ADAM17 inh: 9.6; CendR NRP1 mod: inactive; sPLA2-III inh: inactive; KLK7 zymogen act: inactive; ADAM10 counter: inactive; ADAM17 confirm: 41

What do the screens show for `CC1=C(C(=O)OCc2ccccc2)C(/C=C/c2ccccc2)NC(=S)N1` (centres undefined)?
ADAM10 inh: inactive; ADAM17 inh: 12; CendR NRP1 mod: inactive; sPLA2-III inh: inactive; KLK7 zymogen act: inactive; ADAM10 counter: 30; ADAM17 confirm: 15

What do the screens show for `Fc1ccccc1-c1n[nH]c(=S)n1N=Cc1cccc(OCc2ccccc2)c1`?
ADAM10 inh: inactive; ADAM17 inh: inactive; sPLA2-III inh: inactive; KLK7 zymogen act: inactive

What do the screens show for `CCOc1ccc(N=Nc2c(=O)[nH]n3c(=O)cc(C)[nH]c23)cc1`?
ADAM10 inh: inactive; ADAM17 inh: 10; CendR NRP1 mod: inactive; sPLA2-III inh: inactive; KLK7 zymogen act: inactive; ADAM10 counter: inactive; ADAM17 confirm: 12

From PubChem BioAssay
